In PubChem BioAssay (NCI):
This is part of a sample that, as a whole, favours compounds with a hit. Of some 79,000 tested, about 15% had one in any assay. Unmarked numbers belong to inactive results. Active and inactive are the calls of the source. Cut-off read from the data, not from the text of the source: active = growth inhibition above about 70%; inactive = the rest.

Tests used:
[1] = NCI Yeast Anticancer Drug Screen. Data for the rad50 strain (AID 155);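 note: 0% = growth of vehicle-only cultures of the same strain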; details: S. cerevisiae rad50 strain growth inhibition, active compounds read high
Outline: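 Compounds were tested on a yeast strain with an engineered DNA damage repair alteration; the reported value is growth inhibition normalised to vehicle treatment.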

[2] = NCI Yeast Anticancer Drug Screen. Data for the mec2-1 strain (AID 157); details: S. cerevisiae mec2-1 strain, active compounds read high
Outline: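 Mutant yeast (mec2-1) grown with compound; growth inhibition relative to vehicle control reported.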

[3] = NCI Yeast Anticancer Drug Screen. Data for the sgs1 mgt1 strain (AID 161);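 note: 0% = growth of cultures given vehicle only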; details: S. cerevisiae sgs1 mgt1 strain, active compounds read high
Outline: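 Yeast cells carrying a defined DNA-repair defect were exposed to test compounds. Growth inhibition was measured relative to vehicle-treated controls.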

[4] = NCI Yeast Anticancer Drug Screen. Data for the cln2 rad14 strain (AID 165);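 note: 0% = growth equal to vehicle treated cultures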; details: S. cerevisiae cln2 rad14 strain, active compounds read high
Outline: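 Readout is yeast growth inhibition versus vehicle-treated controls, using a strain with cln2 and rad14 alterations exposed to compound.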

[5] = NCI Yeast Anticancer Drug Screen. Data for the bub3 strain (AID 167); details: S. cerevisiae bub3 mutant strain, active compounds read high
Outline: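 Growth of a checkpoint-deficient yeast mutant is measured after compound exposure. Values represent inhibition relative to vehicle.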

[6] = NCI Yeast Anticancer Drug Screen. Data for the mlh1 rad18 strain (AID 175); details: S. cerevisiae mlh1 rad18 strain growth inhibition, active compounds read high
Outline: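 Genetically defined yeast (DNA repair-deficient) exposed to compounds; growth inhibition determined relative to vehicle.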

[7] = at 5.0 µM (retest, dose inferred, filed as 0.5)
[8] = at 50.0 µM (retest, dose inferred, filed as 5.0)

Structure (SMILES)	growth inhibition [1, 7]	growth inhibition [1, 8]	growth inhibition ([1]; at 50.0 µM)	growth inhibition [2, 7]	growth inhibition [2, 8]	growth inhibition ([2]; at 50.0 µM)	growth inhibition [3, 7]	growth inhibition [3, 8]	growth inhibition ([3]; at 50.0 µM)	growth inhibition [4, 7]	growth inhibition [4, 8]	growth inhibition ([4]; at 50.0 µM)	growth inhibition [5, 7]	growth inhibition [5, 8]	growth inhibition ([5]; at 50.0 µM)	growth inhibition [6, 7]	growth inhibition [6, 8]	growth inhibition ([6]; at 50.0 µM)
CCOC(=O)c1c(Br)c(-c2ccc(Br)cc2)c(Br)n1C	-6%	1%	7.95%	-7%	-29%	-16.1%	-11%	-1%	-6.25%	29%	-25%	24.1%	-11%	-15%	-7%	-8%	-12%	-10.6%
CC1CCC2(OC1)OC1CC3C4CCC5CC(OC6OC(COC7OC(CO)C(O)C(O)C7O)C(OC7OC(C)C(O)C(O)C7O)C(O)C6OC6OC(CO)C(O)C(O)C6O)CCC5(C)C4CCC3(C)C1C2C (stereo not given)	0%	99% (active)	99.2% (active)	-1%	100% (active)	99.8% (active)	16%	97% (active)	99.8% (active)	-2%	99% (active)	99.5% (active)	15%	100% (active)	99.6% (active)	2%	100% (active)	99.7% (active)
CC(C)(C)c1cc2c3c(c1)Oc1cc(C(C)(C)C)cc4c1C3(O)c1c(cc(C(C)(C)C)cc1O4)O2	19%	99% (active)	89.8% (active)	22%	100% (active)	88.5% (active)	-5%	99% (active)	86.4% (active)	14%	98% (active)	87.3% (active)	12%	98% (active)	84.7% (active)	14%	100% (active)	87.7% (active)
O=C1/C(=C\c2ccccc2)C(NC2CCCCC2)c2ccccc21 (stereo not given)	73% (active)	99% (active)	99.6% (active)	43%	99% (active)	99.7% (active)	65%	98% (active)	99.7% (active)	37%	100% (active)	99.5% (active)	75% (active)	99% (active)	99.5% (active)	74% (active)	99% (active)	99.5% (active)
O=[N+]([O-])C(/C=C(\Cl)n1nnc2ccccc21)=C(/Cl)n1nnc2ccccc21	25%	36%	-1.95%	17%	18%	-3.7%	13%	26%	25.2%	11%	11%	13.4%	27%	27%	14.4%	22%	35%	17.3%
Nc1cc(Br)cc2c1[nH]c1ccc(Br)cc12	46%	98% (active)	98.6% (active)	16%	98% (active)	99% (active)	59%	99% (active)	98.1% (active)	3%	97% (active)	97.8% (active)	18%	98% (active)	98.5% (active)	58%	98% (active)	98.9% (active)
CCCCCCC1CC(=O)C1(Cl)Cl (stereo not given)	-9%	100% (active)	89.1% (active)	-16%	100% (active)	93.3% (active)	-17%	100% (active)	90.1% (active)	-4%	100% (active)	92.5% (active)	-32%	100% (active)	92% (active)	12%	100% (active)	86.2% (active)
CO[C@H]1C[C@@H]2CC[C@@H](C)[C@@](O)(O2)C(=O)C(=O)N2CCCC[C@H]2C(=O)O[C@H]([C@H](C)C[C@@H]2CC[C@@H](OC(=O)C(C)(CO)CO)[C@H](OC)C2)CC(=O)[C@H](C)/C=C(\C)[C@@H](O)[C@@H](OC)C(=O)[C@H](C)C[C@H](C)/C=C/C=C/C=C/1C	98% (active)	97% (active)	82.5% (active)	99% (active)	98% (active)	86.8% (active)	98% (active)	98% (active)	87.3% (active)	93% (active)	88% (active)	88% (active)	97% (active)	96% (active)	89.5% (active)	98% (active)	97% (active)	89.5% (active)
CN(C)c1ccc(C(O)(Cc2cccnc2)c2ccc(N(C)C)cc2)cc1	-3%	2%	39.2%	-4%	6%	36.8%	-2%	4%	53%	-1%	-4%	13.3%	-3%	1%	72% (active)	-5%	8%	54.9%
CCO[Si](CC)(OCC)OCC	-3%	2%	27.1%	-6%	-3%	4.4%	4%	3%	-12.2%	0%	3%	81.1% (active)	-3%	6%	-6%	-2%	3%	31.8%
CC(CN(C)C)C(/C=C/c1ccccc1)=N\NC(=O)c1ccccc1 (stereo not given)	-14%	3%	3.15%	-7%	-7%	13.1%	-4%	3%	3.05%	-11%	-4%	3.15%	-3%	-11%	-18.4%	2%	11%	-3.6%
COc1cc(/C=C/C2=C(C)C(=O)CC(c3cc(OC)c(OC)c(OC)c3)C2C)cc(OC)c1OC (stereo not given)	2%	-1%	-6.25%	-5%	22%	-1.7%	0%	25%	15.4%	-8%	-27%	75.8% (active)	-2%	7%	2.1%	0%	-102%	42.6%
OCCOc1ccc2ccccc2c1-c1c(OCCOc2ccc3ccccc3c2-c2c(OCCO)ccc3ccccc23)ccc2ccccc12	0%	22%	36.1%	-3%	13%	21.5%	1%	29%	36.9%	6%	33%	11.7%	-2%	14%	24.6%	3%	27%	26.4%
NC(Cc1nn[nH]n1)C(=O)O (stereo not given)	3%	-15%	-13.2%	-6%	-10%	-5.95%	-16%	-15%	-42.8%	-11%	-6%	22.4%	10%	-13%	0.95%	-18%	-6%	-23%
O=C1NC(=S)S/C1=C/c1ccc(/C=C2/SC(=S)NC2=O)cc1	-16%	-3%	21%	-10%	-14%	22.6%	-6%	-3%	9.45%	-19%	-22%	58.4%	-12%	-12%	7.75%	-15%	-19%	28.4%
CSc1cc(-c2cc3ccccc3o2)oc(=O)c1C#N	6%	-8%	-1.6%	-1%	-10%	-6.6%	3%	-11%	-24.4%	-9%	-6%	-4.5%	-5%	-8%	40.1%	-4%	-11%	-23.9%
O=C1C(c2ccccc2)CS(=O)(=O)CC1c1ccccc1 (stereo not given)	-10%	0%	14%	-8%	7%	2.85%	5%	7%	57.1%	3%	-4%	7%	-3%	-12%	-7.65%	13%	9%	12.6%
CCCCCCCCCCCC(=O)OCCN(CCOC(=O)CCCCCCCCCCC)C(=O)COC(=O)CCCCCCCCCCC	-4%	39%	99.4% (active)	1%	94% (active)	99.7% (active)	3%	92% (active)	99.8% (active)	-2%	81% (active)	99.3% (active)	-2%	60%	60.4%	1%	86% (active)	99.3% (active)
CC(C)N=Cc1cc(I)cc(I)c1O.CC(C)N=Cc1cc(I)cc(I)c1O.[Co]	99% (active)	99% (active)	96.8% (active)	99% (active)	99% (active)	97.6% (active)	99% (active)	99% (active)	97.2% (active)	98% (active)	98% (active)	96.1% (active)	98% (active)	99% (active)	96.5% (active)	99% (active)	99% (active)	97% (active)
O=C1C=CC(=O)N1c1ccc(Cl)cc1Br	49%	42%	93.3% (active)	40%	44%	94.3% (active)	100% (active)	100% (active)	94.2% (active)	68%	100% (active)	92.4% (active)	100% (active)	99% (active)	58.4%	28%	45%	92.5% (active)
O=[N+]([O-])c1ccc(S(=O)/N=C/c2ccccc2)c([N+](=O)[O-])c1 (stereo not given)	-2%	96% (active)	48.2%	-4%	98% (active)	45.5%	2%	94% (active)	67.6%	1%	82% (active)	9%	-4%	97% (active)	25.9%	-4%	97% (active)	74.3% (active)
OC(CC(CC(O)(C(F)(F)Cl)C(F)(F)Cl)=NNc1ccccc1)(C(F)(F)Cl)C(F)(F)Cl	87% (active)	99% (active)	99% (active)	91% (active)	99% (active)	99.2% (active)	79% (active)	98% (active)	99.3% (active)	83% (active)	99% (active)	99.2% (active)	52%	99% (active)	99% (active)	93% (active)	99% (active)	99% (active)
Oc1c(Cl)cccc1-c1ccccc1	2%	-5%	20.1%	-21%	0%	12.2%	1%	10%	36.9%	1%	-14%	1.9%	7%	-4%	4.45%	-1%	8%	67.8%
Cc1cc(N)cc(C)c1-c1c(N)cc(Br)cc1Br	-1%	-10%	98.1% (active)	-3%	-6%	97.5% (active)	-4%	-9%	98.3% (active)	1%	-10%	96.6% (active)	-7%	-13%	98.1% (active)	-2%	-9%	97.9% (active)
CN(Cc1cnc2nc(N[Si](C)(C)C)nc(N[Si](C)(C)C)c2n1)c1ccc(C(=O)NC(CCC(=O)O[Si](C)(C)C)C(=O)O[Si](C)(C)C)cc1 (stereo not given)	19%	89% (active)	91% (active)	66%	97% (active)	98.3% (active)	2%	72% (active)	64.7%	-8%	47%	26%	-4%	90% (active)	69.7%	15%	81% (active)	60.6%
